Records with an inconclusive call do not appear. Unless noted, calls follow the shape of the dose curve; as a rule, active = well fitted curve in either direction with a large enough effect (not every such curve was filed as active); inconclusive = small, poorly fitted or top-dose-only effect, or another doubt; inactive = flat fitted curve, though single readings scatter.
What was measured:
[1] = AP1 Signaling Pathway (AID 357); conditions: ME-180 AP-1-bla reporter, EGF-induced, beta-lactamase ratio, 5 h; at 17.2 µM (top of the series) unless noted;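 also: ME-180 reporter cells stimulated with EGF at its EC50 level; % is scaled to controls: 0 for no effect and ±100 for the full control effect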
Summary of the method: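 Titration-series screen for positive or negative modulators of EC50 EGF-induced signaling in ME-180 cells carrying an AP-1-driven beta-lactamase reporter. After 5 hours at 37 degrees Celsius, CCF4 460nm/530nm emission ratio gave %Activity; AC50 values derived.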

[2] = Stat Signaling Pathway (AID 446); conditions: ME-180 SIE beta-lactamase reporter, IL-6 stimulated, 5 h; at 17.2 µM (top of the series) unless noted;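 also: ME-180 cervical cancer cells given 40 pM IL-6 alongside compound; SIE-controlled beta-lactamase reporter measured as 460/530 nm FRET emission ratio; % is scaled to controls: 0 for no effect and ±100 for the full control effect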
Summary of the method: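 Reporter line: ME-180 cervical carcinoma, SIE-beta-lactamase. Treatment: compound with 40 pM IL-6, 5 hrs, 37 C, in low-serum OPTI-MEM with 10 mM HEPES pH 7.3. Detection: 460/530 nm fluorescence.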

[3] = molecular target: Glucocorticoid receptor (Homo sapiens) (UniProt P04150); experiment: GR-GFP Redistribution (AID 450;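 active = compounds whose dose series gives a full or clear partial fitted curve of increased nuclear translocation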; also: potency is read from the fitted curve at half-maximal effect)
Sequence of Glucocorticoid receptor (Homo sapiens) (P04150 whole entry, looked up): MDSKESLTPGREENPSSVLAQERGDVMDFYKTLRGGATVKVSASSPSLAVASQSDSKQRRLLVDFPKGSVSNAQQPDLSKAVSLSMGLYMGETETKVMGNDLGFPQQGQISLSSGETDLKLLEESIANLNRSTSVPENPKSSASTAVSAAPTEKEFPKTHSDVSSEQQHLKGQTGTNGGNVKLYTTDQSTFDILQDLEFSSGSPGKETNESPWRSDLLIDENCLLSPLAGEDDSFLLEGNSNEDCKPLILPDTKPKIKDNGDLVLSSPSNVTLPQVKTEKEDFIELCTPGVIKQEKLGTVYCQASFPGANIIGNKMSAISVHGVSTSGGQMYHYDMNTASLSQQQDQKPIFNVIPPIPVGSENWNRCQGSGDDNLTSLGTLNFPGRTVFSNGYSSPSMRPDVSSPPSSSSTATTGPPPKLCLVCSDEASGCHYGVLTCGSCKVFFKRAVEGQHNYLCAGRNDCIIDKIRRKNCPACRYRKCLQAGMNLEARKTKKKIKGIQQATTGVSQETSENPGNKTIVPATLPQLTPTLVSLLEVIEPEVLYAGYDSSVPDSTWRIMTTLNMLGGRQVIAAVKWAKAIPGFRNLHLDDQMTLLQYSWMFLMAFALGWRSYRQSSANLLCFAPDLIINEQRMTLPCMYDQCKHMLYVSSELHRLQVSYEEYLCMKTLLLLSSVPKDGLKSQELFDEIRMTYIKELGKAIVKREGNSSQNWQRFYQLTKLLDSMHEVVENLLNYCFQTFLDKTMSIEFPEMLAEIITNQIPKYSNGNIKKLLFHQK

CC1(C)Cc2c(C#N)c(SCC(=O)c3ccccc3)nc(N3CCOCC3)c2CS1
inactive: activity change, negative = inhibition [1] -7.36% | activity, negative = inhibition [2] 0.377% | Potency [3] > 20.6 µM

O=C(O)C1[C@H]2C(=O)N(Cc3cccs3)C[C@]23C=C[C@H]1O3 (some centres undefined)
inactive: activity change, negative = inhibition [1] 4.68% | activity, negative = inhibition [2] 2.6% | Potency [3] > 20.6 µM

C=CCOc1nc2c(c(=O)n(C)c(=O)n2C)n1Cc1c(Cl)cccc1Cl
inactive: activity change, negative = inhibition [1] 0.413% | activity, negative = inhibition [2] 3.61% | Potency [3] > 20.6 µM

From PubChem BioAssay (NCATS)
